In PubChem BioAssay (EPA / NIEHS):
Active and inactive are the calls of the source. Rule for the calls: active = hit-call score of the fitted dose curve at least 0.9, where 1 is the maximum; inactive = score below 0.9.

What was measured:
[1] = APR_HepG2_P-H2AX_72hr: Apredica 72-hour HepG2 Assay for H2AX Phosphorylation (AID 2282916); conditions: imaging, actives raise or lower the signal;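 note: phospho-histone H2A.x immunostain intensity per cell marking DNA damage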
How it was run: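 Human hepatoma HepG2 cells are dosed across ten concentrations (0.39 to 200 uM, 0.5% v/v DMSO) and incubated 72 hr. Phospho-histone H2A.x is then detected by antibody staining alongside c-Jun and Hoechst, and quantified by automated fluorescence imaging.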

[2] = APR_HepG2_MitoMembPot_72hr: Apredica 72-hour HepG2 Assay for Mitochondrial Membrane Potential (AID 2282917); conditions: imaging, actives raise or lower the signal
How it was run: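 HepG2 cells dosed 72 hr with compound at 0.39–200 uM in duplicate, 0.5% v/v DMSO final. Mitochondria stained with 250 nM MitoTracker Red CMXRos for 30 min before formaldehyde fixation, imaged by high-content fluorescence; bidirectional fit versus DMSO.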

[3] = APR_HepG2_MitoticArrest_72hr: Apredica 72-hour HepG2 Assay for Mitotic Arrest (AID 2282918); conditions: high-content imaging, actives raise or lower the signal
How it was run: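 HepG2 cells treated 72 h at 0.39–200 uM, 0.5% DMSO final; formaldehyde-fixed, stained with Hoechst 33342 and phospho-histone H3 antibody, imaged by high-content fluorescence; bidirectional fit versus DMSO.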

[4] = APR_HepG2_MicrotubuleCSK_72hr: Apredica 72-hour HepG2 Assay for Microtubule CSK Stabilty (AID 2282919); conditions: HepG2 microtubule cytoskeleton, high-content imaging, actives raise or lower the signal
How it was run: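 HepG2, 72 hr cmpd exposure, 0.39–200 uM (10 pts, duplicate), 0.5% DMSO. 3.7% formaldehyde fix, 0.5% Triton perm, anti-alpha-tubulin/Cy5 plus Hoechst. HCS fluorescence intensity; bidirectional fit vs DMSO baseline; taxol as positive control.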

[5] = APR_HepG2_P-H2AX_24hr: Apredica 24-hour HepG2 Assay for H2AX Phosphorylation (AID 2282920); conditions: high-content imaging, actives raise or lower the signal
How it was run: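 HepG2 cells dosed 24 h at 0.39–200 uM (10 points, duplicate, 0.5% DMSO final). Formaldehyde-fixed and permeabilized, then immunostained for phospho-H2A.x with Hoechst. Fluorescence quantified by high-content imaging, fitted bidirectionally versus DMSO.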

[6] = APR_HepG2_StressKinase_72hr: Apredica 72-hour HepG2 Assay for Stress Kinase (AID 2282921); conditions: HepG2 stress kinase (phospho-c-Jun) imaging, actives raise or lower the signal
How it was run: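 After a 72 h compound treatment spanning 0.39 to 200 uM, formaldehyde-fixed cells are labelled for phosphorylated c-Jun and nuclei, imaged by automated fluorescence microscopy, and activity is fitted in both directions relative to DMSO controls.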

[7] = APR_HepG2_p53Act_72hr: Apredica 72-hour HepG2 Assay for p53 Activation (AID 2282923); conditions: high-content imaging, actives raise or lower the signal;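 note: average cellular p53 protein immunofluorescence intensity in HepG2 cells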
How it was run: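 Imaging-based endpoint: after 72 hr compound exposure (up to 200 uM, 0.5% DMSO), fixed and permeabilized monolayers were labelled with anti-p53 antibody and imaged; signal change in either direction was fitted relative to DMSO controls.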

[8] = APR_HepG2_MitoMass_72hr: Apredica 72-hour HepG2 Assay for Mitochondrial Mass (AID 2282924); conditions: high-content imaging, actives raise or lower the signal;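 note: MitoTracker Red CMXRos stain intensity per cell imaged as mitochondrial mass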
How it was run: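 Read-out: MitoTracker Red fluorescence intensity from automated imaging (20x, six fields per well) in human HepG2 liver cells. Dosing ran 72 hr, 0.39–200 uM, 0.5% DMSO; bidirectional curve fitting versus DMSO baseline.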

[9] = APR_HepG2_NuclearSize_72hr: Apredica 72-hour HepG2 Assay for Nuclear Size (AID 2282925); conditions: high-content imaging, actives raise or lower the signal
How it was run: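 Read-out: nuclear diameter from Hoechst 33342 images (ArrayScan, 20x, six fields/well), via cell-cycle image analysis. HepG2 were dosed 0.39–200 uM for 72 hr in 0.5% DMSO. Bidirectional fit relative to DMSO.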

Row | SMILES | outcome [1] | outcome [2] | outcome [3] | outcome [4] | outcome [5] | outcome [6] | outcome [7] | outcome [8] | outcome [9] | AC50 [1] | AC50 [3] | AC50 [4] | AC50 [6] | AC50 [7] | AC50 [5] | AC50 [2]
1 | COc1cccc(C(=O)NN(C(=O)c2cc(C)cc(C)c2)C(C)(C)C)c1C | inactive | inactive | inactive | inactive | inactive | inactive | inactive | inactive | inactive |  |  |  |  |  |  | 
2 | O=C(O)c1cc(Oc2ccc(C(F)(F)F)cc2Cl)ccc1[N+](=O)[O-] | inactive | inactive | inactive | inactive | inactive | inactive |  | inactive | inactive |  |  |  |  |  |  | 
3 | S=C1NCCN1 | inactive | inactive | inactive | inactive | inactive | inactive | inactive | inactive | inactive |  |  |  |  |  |  | 
4 | CN(C)[C@@H]1C(=O)C(C(N)=O)=C(O)[C@@]2(O)C(=O)C3=C(O)c4c(O)cccc4[C@@](C)(O)[C@H]3[C@H](O)[C@@H]12 | inactive | inactive | inactive | inactive | inactive | inactive |  | inactive | inactive |  |  |  |  |  |  | 
5 | CCOP(=S)(OCC)Oc1ccc2c(C)c(Cl)c(=O)oc2c1 |  | inactive |  |  | inactive | inactive | inactive | inactive | inactive | 100 µM (active) | 93.2 µM (active) | 40.5 µM (active) |  |  |  | 
6 | CC1=NNC(=O)N(/N=C/c2cccnc2)C1 | inactive | inactive | inactive | inactive | inactive | inactive | inactive | inactive | inactive |  |  |  |  |  |  | 
7 | CN1COCN(Cc2cnc(Cl)s2)C1=N[N+](=O)[O-] | inactive | inactive | inactive | inactive | inactive | inactive | inactive | inactive | inactive |  |  |  |  |  |  | 
8 | COP(=O)(OC)SCn1c(=O)oc2cc(Cl)cnc21 |  | inactive |  |  | inactive |  | inactive | inactive | inactive | 53.8 µM (active) | 68.3 µM (active) | 56.3 µM (active) | 26.3 µM (active) |  |  | 
9 | CC(=NC#N)N(C)Cc1ccc(Cl)nc1 | inactive | inactive | inactive | inactive | inactive | inactive | inactive | inactive | inactive |  |  |  |  |  |  | 
10 | CNc1cnn(-c2cccc(C(F)(F)F)c2)c(=O)c1Cl | inactive | inactive | inactive | inactive | inactive | inactive | inactive | inactive | inactive |  |  |  |  |  |  | 
11 | CC(C)[C@H](C(=O)O[C@H](C#N)c1cccc(Oc2ccccc2)c1)c1ccc(Cl)cc1 | inactive | inactive | inactive | inactive | inactive | inactive | inactive | inactive | inactive |  |  |  |  |  |  | 
12 | CCC(CC)Nc1c([N+](=O)[O-])cc(C)c(C)c1[N+](=O)[O-] | inactive | inactive | inactive |  | inactive | inactive | inactive | inactive | inactive |  |  | 108 µM (active) |  |  |  | 
13 | FC(F)C(F)(F)OCC(Cn1cncn1)c1ccc(Cl)cc1Cl (stereo unspecified) |  | inactive |  |  | inactive | inactive |  | inactive | inactive | 105 µM (active) | 100 µM (active) | 84.6 µM (active) |  | 116 µM (active) |  | 
14 | Cc1nn(-c2cc(NS(C)(=O)=O)c(Cl)cc2Cl)c(=O)n1C(F)F | inactive | inactive | inactive | inactive | inactive | inactive | inactive | inactive | inactive |  |  |  |  |  |  | 
15 | COP(=O)(OC)OC(Br)C(Cl)(Cl)Br (stereo unspecified) | inactive | inactive | inactive | inactive |  | inactive |  | inactive | inactive |  |  |  |  |  | 33.4 µM (active) | 
16 | CC(C)=CC1C(C(=O)OCN2C(=O)C3=C(CCCC3)C2=O)C1(C)C (stereo unspecified) | inactive | inactive | inactive | inactive |  | inactive | inactive | inactive | inactive |  |  |  |  |  | 99.3 µM (active) | 
17 | CCOP(=O)(OCC)Oc1cc(C)nc(C(C)C)n1 | inactive | inactive | inactive | inactive | inactive | inactive | inactive | inactive | inactive |  |  |  |  |  |  | 
18 | Cc1cc(C2CC2)nc(Nc2ccccc2)n1 |  | inactive |  |  | inactive | inactive | inactive | inactive | inactive | 51.8 µM (active) | 70.1 µM (active) | 56.9 µM (active) |  |  |  | 
19 | CCNc1nc(Cl)nc(NC(C)(C)C#N)n1 | inactive | inactive | inactive | inactive | inactive | inactive | inactive | inactive | inactive |  |  |  |  |  |  | 

Row | SMILES | outcome [1] | outcome [2] | outcome [3] | outcome [4] | outcome [5] | outcome [6] | outcome [7] | outcome [8] | outcome [9] | AC50 [1] | AC50 [3] | AC50 [4] | AC50 [6] | AC50 [7] | AC50 [5] | AC50 [2]
20 | CCOP(=O)(NC(C)C)Oc1ccc(SC)c(C)c1 (stereo unspecified) | inactive |  | inactive | inactive | inactive | inactive | inactive | inactive | inactive |  |  |  |  |  |  | 50.5 µM (active)
21 | Nc1nc(N)nc(NC2CC2)n1 | inactive | inactive | inactive | inactive | inactive | inactive | inactive | inactive | inactive |  |  |  |  |  |  | 
22 | CCOP(=S)(OCC)OC(Cl)C(Cl)(Cl)Cl (stereo unspecified) | inactive | inactive | inactive |  | inactive | inactive | inactive | inactive | inactive |  |  | 109 µM (active) |  |  |  | 
23 | CCOP(=S)(OCC)Oc1ccc([N+](=O)[O-])cc1 | inactive | inactive | inactive | inactive | inactive | inactive | inactive | inactive | inactive |  |  |  |  |  |  | 
24 | C#CC(C)(C)NC(=O)c1cc(Cl)cc(Cl)c1 | inactive | inactive | inactive | inactive | inactive | inactive | inactive | inactive | inactive |  |  |  |  |  |  | 
25 | CCCCOC(=O)c1ccccc1C(=O)O | inactive | inactive | inactive | inactive | inactive | inactive | inactive | inactive | inactive |  |  |  |  |  |  | 
26 | Cc1ccn2nc(S(=O)(=O)Nc3c(F)cccc3F)nc2n1 | inactive | inactive | inactive | inactive | inactive | inactive |  | inactive | inactive |  |  |  |  |  |  | 
27 | C=C(C)[C@H]1Cc2c(ccc3c2O[C@@H]2COc4cc(OC)c(OC)cc4[C@@H]2C3=O)O1 |  |  |  | inactive |  |  |  | inactive | inactive | 1.62 µM (active) | 1.15 µM (active) |  | 4.05 µM (active) |  | 12.2 µM (active) | 15.7 µM (active)
28 | CCc1cnc(C2=NC(C)(C(C)C)C(=O)N2)c(C(=O)O)c1 (stereo unspecified) | inactive | inactive | inactive | inactive | inactive | inactive |  | inactive | inactive |  |  |  |  |  |  | 
29 | CCCOCC(=Nc1ccc(Cl)cc1C(F)(F)F)n1ccnc1 | inactive | inactive | inactive | inactive | inactive | inactive | inactive | inactive | inactive |  |  |  |  |  |  | 
30 | CC(COc1ccc(Oc2ccccc2)cc1)Oc1ccccn1 (stereo unspecified) | inactive | inactive | inactive |  | inactive | inactive | inactive | inactive | inactive |  |  | 82.3 µM (active) |  |  |  | 
31 | CC1(C(=O)Nc2ccc(O)c(Cl)c2Cl)CCCCC1 | inactive | inactive | inactive |  | inactive | inactive | inactive | inactive | inactive |  |  | 91.7 µM (active) |  |  |  | 
32 | CCOC(=O)CC(SP(=O)(OC)OC)C(=O)OCC (stereo unspecified) | inactive | inactive | inactive | inactive | inactive | inactive | inactive | inactive | inactive |  |  |  |  |  |  | 
33 | CN(C)C(=O)Nc1cccc(C(F)(F)F)c1 | inactive | inactive | inactive | inactive | inactive | inactive | inactive | inactive | inactive |  |  |  |  |  |  | 
34 | CC(C1CC1)C(O)(Cn1cncn1)c1ccc(Cl)cc1 (stereo unspecified) | inactive | inactive | inactive | inactive | inactive | inactive | inactive | inactive | inactive |  |  |  |  |  |  | 
35 | COP(=O)(NC(C)=O)SC (stereo unspecified) | inactive | inactive | inactive | inactive | inactive | inactive | inactive | inactive | inactive |  |  |  |  |  |  | 
36 | COc1ccc(C(=CC(=O)N2CCOCC2)c2ccc(Cl)cc2)cc1OC | inactive | inactive | inactive | inactive | inactive | inactive | inactive | inactive | inactive |  |  |  |  |  |  | 
37 | Nc1c(Cl)cc([N+](=O)[O-])cc1Cl | inactive | inactive | inactive | inactive | inactive | inactive |  | inactive | inactive |  |  |  |  |  |  | 
